Assay results reported in PubChem BioAssay (Tox21).
Results filed as inconclusive are left out. Unmarked numbers belong to inactive results. Calls of active or inactive are those of the source. Calls follow the shape of the dose curve; as a rule, active = well fitted cell-killing curve with a large enough effect in the repeat runs; inconclusive = weak or mixed curves, or effect the other way; inactive = flat fitted curve, though single readings scatter.

Experiment: cAMP Responsive Elements (CRE) small molecule antagonists, cell-based qHTS assay: qHTS cell viability counter screen (AID 2060913); also: nearly all actives have a fitted effect of over 40% in size
Settings: CRE-bla HEK293T viability, CellTiter-Glo luminescence, 5 h; series mostly up to 92.4 µM; viability change, negative = cytotoxic: at the top concentration
In short: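 Cytotoxicity read in the same wells as the CRE-bla HEK293T antagonist assay: after 3 h compound with 0.25 uM NKH477 final and 2 h beta-lactamase substrate, CellTiter-Glo luminescence measured.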
% is scaled to controls: 0 for no effect and ±100 for the full control effect; potency is read from the fitted curve at half-maximal effect.

SMILES	Potency	viability change, negative = cytotoxic
Clc1cccc(Cl)c1	inactive	
C[C@]12CC[C@H]3[C@@H](CCC4=CC(=O)CC[C@@H]43)[C@@H]1CC[C@@H]2OC(=O)CCC1CCCCC1		0.477% [at 42.5 µM]
Cc1ccc([N+](=O)[O-])[c]2c1[O][Hg]2	11.9 µM (active)	
CC(=O)/C=C/c1ccc2c(c1)OCO2		17.5%
C=CC#N	inactive	
C[C@H]1[C@H](c2ccc(Cl)cc2)SC(=O)N1C(=O)NC1CCCCC1		-6.82%
CCCC[n+]1ccccc1	inactive	
Cc1cc(Cl)ccc1OCCCC(=O)O		3.21%
COP(N)(=S)OC		-1.92%
NC1=NC(=O)C(c2ccccc2)O1 (stereo not drawn)		8.13% [at 42.5 µM]
CCS(=O)(=O)c1cccnc1S(=O)(=O)NC(=O)Nc1nc(OC)cc(OC)n1		4.34%
CN1CSC(=S)N(C)C1	inactive	
CC(Cl)(Cl)C(=O)O	inactive	
